HT1080-NT tox = kills 2HG-producing HT-1080-NT fibrosarcoma cells | HT-1080-NT fibrosarcoma viability, CellTiter-Glo ATP luminescence, 48 h | Potency, µM (doses to about 46.1 µM), usual class: cytotoxic | 360,000 compounds, 1.6% hits | AID 686970;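 also: NT is the 2HG producing partner of a matched IDH1 knockdown line; nearly all actives have a fitted effect of over 55% in size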
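Read-out is CellTiter-Glo luminescence after 10 minutes at room temperature, following 48 hours' compound treatment of HT-1080-NT cells (750 cells/well, RPMI, 5% FBS, 37 degrees C).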
TDP1 cell noCPT = qHTS for Inhibitors of human tyrosyl-DNA phosphodiesterase 1 (TDP1): qHTS in cells in absence of CPT | DT40 Tdp1-/- hTDP1 cells, no CPT, ATP luminescence, 48 h | Potency, µM (highest dose often 46.2 µM), usual class: inhibitors | 420,000 compounds, 15% hits | AID 686978, 2013; also: nearly all actives have a fitted effect of over 55% in size
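Cells were dispensed at 400 per well, compounds added by pin tool, plates incubated ≥48 hr at 37 °C, then CellTiter-Glo added for 30 min at room temperature before luminescence reading. Line: DT40 Tdp1-/- complemented with hTDP1; camptothecin omitted.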
KB-V1 cytotox = KB-V1 MDR subline cytotoxicity | KB-V1 MDR cells viability, CellTiter-Glo, 72 h | Potency, µM (top dose mostly 46.1 µM), most hits filed as cytotoxic | 400,000 compounds, 3.4% hits; also: nearly all actives have a fitted effect of over 60% in size
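Following 72 h at 37 degrees C with compound, KB-V1 cell viability was read by CellTiter-Glo luminescence, medium being phenol-red-free DMEM plus 10% FBS; concentration-response parameters came from normalized, curve-fitted qHTS data.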
KB-3-1 tox = kills parental KB-3-1 adenocarcinoma cells; Potency, µM (doses to about 46.1 µM), hits mostly cytotoxic; KB-3-1 viability, CellTiter-Glo ATP luminescence, 72 h; 400,000 compounds, 1.4% hits; also: nearly all actives have a fitted effect of over 60% in size
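Cells are dispensed, compounds pinned in, plates held at 37 °C for 72 h, then CellTiter-Glo is added and luminescence read after 10 minutes. Cell line: parental KB-3-1 in phenol-red-free DMEM, 10% FBS.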
HT1080 IDH1KD tx = HT-1080 IDH1 knockdown cell toxicity (counter line). HT-1080 IDH1 knockdown viability, ATP luminescence, 48 h. Potency, µM (series often up to 46.1 µM), hits mostly cytotoxic. 360,000 compounds, 2% hits. AID 686971
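% activity derives from luminescence (CellTiter-Glo), normalised to DMSO and no-cell wells. HT-1080-IDH1KD cells, 750/well, had 48 h compound exposure at 37 °C.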
TDP1 cell CPT = growth inhibition of DT40 Tdp1-/-;hTDP1 cells with camptothecin (screen for TDP1 inhibitors) | chicken DT40 Tdp1-/-;hTDP1 cells + 20 nM CPT, ATP luminescence, 48 h | Potency, µM (series often up to 46.2 µM), most hits filed as inhibitors | 420,000 compounds, 12% hits | AID 686979; also: nearly all actives have a fitted effect of over 55% in size
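Cell growth measured by CellTiter-Glo luminescence after a minimum 48 h, 37 C compound exposure with 20 nM CPT in Tdp1-knockout DT40 cells stably expressing hTDP1, seeded 400/well; qHTS titration format.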
Numbers stand for hits; 0 = inactive; ? = inconclusive; - = no result given; [ ] = remark or other dose. Only some compounds are listed: those with a hit (about 19% of all), similar ones and a draw of the others. Calls follow the shape of the dose curve; as a rule, active = well fitted curve in the direction sought with a large enough effect; inconclusive = small, poorly fitted or top-dose-only effect, or another doubt; inactive = no such curve, though single readings can be large; an effect the other way counts as inactive or inconclusive.

SMILES | HT1080-NT tox | TDP1 cell noCPT | KB-V1 cytotox | KB-3-1 tox | HT1080 IDH1KD tx | TDP1 cell CPT
O=C(CCl)N1CCN(S(=O)(=O)c2ccc3ccccc3c2)CC1 | ? | 5.8µM | ? | ? | ? | 3.3µM
Cc1ccc(-c2cn3nc(N4CCCC(C(=O)NCc5ccc(F)cc5)C4)sc3n2)cc1 (stereo unspecified) | - | ? | 0 | 0 | - | ?
O=C(COc1ccccc1-c1ccccc1)N/N=C/c1ccccn1 | 0 | 23µM | ? | 0 | 0 | 23µM
O=C(O)CSc1nnc(-c2cccs2)n1-c1ccc(Cl)cc1 | 0 | 29.1µM | 0 | 0 | 0 | ?
O=C(CSc1nnc(-c2cccs2)n1-c1cccc(Cl)c1)c1cccc2c1OCCO2 | 0 | 16.4µM | 8.2µM | 0 | 0 | ?
CCOc1ccc(C(=O)c2cn(CC(=O)Nc3cc(OC)cc(OC)c3)c3ccc(F)cc3c2=O)cc1 | - | 21µM | 0 | 0 | - | ?
Cc1cc(-c2ccnc(-n3ncc(C(=O)NCC4CCCO4)c3C3CC3)n2)c(C)s1 (stereo unspecified) | - | ? | - | - | - | 0[9.04 µM]
COc1ccccc1NC(=O)C(=O)NNS(=O)(=O)c1ccc2ccccc2c1 | 0 | 26µM | 0 | 0 | 0 | 23µM
CCCS(=O)(=O)Nc1cccc(-c2cn3ccc(C)cc3n2)c1 | - | 16µM | 0 | 0 | - | 23µM
N#C/C(=C(/O)c1ccc(Br)s1)c1nc2ccccc2[nH]1 | ? | 7.3µM | ? | 6.5µM | ? | 4.6µM
COc1ccc(CCNC(=O)C(=O)NCC2OCCN2S(=O)(=O)c2ccc3c(c2)OCCO3)cc1OC (stereo unspecified) | 0 | ? | - | - | 0 | ?
C=C(C)[C@@H]1CC=C(CN2CCC(N3CCC(C(=O)N4CCCC4)CC3)CC2)CC1 | 18µM | 21µM | ? | ? | 21µM | 21µM
CN1CCN(c2ccccc2NC(=O)c2ccc(-c3ccccc3[N+](=O)[O-])o2)CC1 | 0 | 16.4µM | 0 | ? | 0 | 14.6µM
COc1ccc(NC(=O)CN(C)C(=O)c2ccc(C)c(S(=O)(=O)N3CCCCC3)c2)cc1 | 0 | ? | 0 | 0 | 0 | 0
CC(C)NCC(=O)NC12CC3CC(CC(C3)C1)C2 | 0 | 0 | 20.6µM | 0 | 0 | ?
CC(C)N(Cc1nccn1C)C(=O)c1cc(COc2ccc(F)cc2Cl)on1 | 0 | ? | - | - | 0 | 15µM
CC1(C)Cc2nc3sc(C(=O)NCCCO)c(N)c3cc2CS1 | 0 | 0 | 0 | 0 | 0 | 0
Cc1cc(Cl)cc(Cl)c1CNc1c([N+](=O)[O-])c(=O)oc2ccccc12 | 0 | 16µM | 0 | 0 | 0 | ?
Cc1c(CN(C)C(=O)c2sc3cc(Cl)ccc3c2Cl)cnn1C | 0 | 21µM | 0 | ? | ? | 15µM
Cc1ccc(C(=O)NCC(=O)N2CCN(c3ccccc3)CC2)cc1 | 0 | 0 | 0 | 0 | 0 | 0
Cc1nn(Cc2cccc(C(=O)NC34CC5CC(CC(C5)C3)C4)c2)c(C)c1Br | ? | ? | ? | 0 | ? | ?
CC1N=C2c3ccccc3N=C(SCC(=O)NCc3ccc(Cl)cc3)N2C1=O (stereo unspecified) | - | ? | 0 | 0 | - | ?
CC(=O)Nc1cccc(NC(=O)C(=O)NCC(c2ccco2)N2CCc3ccccc32)c1 (stereo unspecified) | 0 | ? | 0 | 0 | 0 | ?
Cc1ccc(-c2nc(NCCCN(C)C)c3ccccc3n2)cc1 | ? | ? | 0 | 0 | ? | 0
COc1ccc(CC(N)c2csc(Nc3ccccn3)n2)cc1 (stereo unspecified) | 0 | 25.9µM | 0 | 0 | ? | 23.1µM
SMILES | HT1080-NT tox | TDP1 cell noCPT | KB-V1 cytotox | KB-3-1 tox | HT1080 IDH1KD tx | TDP1 cell CPT
Cc1nn(C(C)C)c(C)c1CN1CCN(Cc2ccsc2)C(CCO)C1 (stereo unspecified) | 0 | 0 | 0 | 0 | 0 | 0
c1ccc2c(c1)Cc1cc3ccccc3nc1-2 | 0 | 20.6µM | 0 | 0 | ? | ?
O=C(NCC1(N2CCOCC2)CCCCC1)c1cccc(S(=O)(=O)N2CCc3ccccc3C2)c1 | 0 | ? | 0 | 0 | 0 | 18µM
CCSc1ccccc1C(=O)Nc1nc2ccccc2c(=O)[nH]1 | 0 | 21µM | 18µM | 0 | ? | ?
O=C(NCc1ccccc1)C(c1ccc(-c2ccccc2)cc1)n1c(=O)c(-c2cc3ccccc3[nH]2)nc2ccccc21 (stereo unspecified) | 0 | 15µM | 0 | 0 | 0 | ?
N#Cc1ccc(/C=C2/C=Cc3ccccc32)cc1 | - | 0 | 0 | 0 | - | ?
CCCCCC(=O)Nc1nc(C)c(-c2csc(Nc3cc(OC)ccc3OC)n2)s1 | ? | 2.9µM | 0 | ? | ? | 4.1µM
O=C(COc1cccc(-n2cnnn2)c1)Nc1ccc([N+](=O)[O-])cc1 | 0 | 0 | 0 | 0 | 0 | 0
COc1cccc(C2=NOC(C(=O)NC(C)(C)C)C2)c1 (stereo unspecified) | 0 | 0 | 0 | 0 | 0 | 0
CC(=O)c1cc(NC(=O)c2ccccc2)c(=O)oc1C | 0 | 33µM | 0 | 0 | ? | ?
COc1ccccc1OCC(=O)NC1CCCc2ccccc21 (stereo unspecified) | 0 | ? | 0 | 0 | 0 | 0
CCOC(=O)C(=CNc1ccc(NC2=NCC(C)(C)S2)cc1)C(=O)OCC | 0 | 9.2µM | 0 | 0 | 0 | 18µM
COc1ccc(-n2nc3c(c2NC(=O)C(C)Cl)CSC3)cc1 (stereo unspecified) | 0 | 0 | 0 | 0 | 0 | 0
N#C/C(=C(/O)COC(=O)c1ccccc1O)c1nc2ccccc2s1 | 0 | 16µM | ? | 0 | 0 | 0
O=C(N/N=C/c1cc([N+](=O)[O-])cc(Br)c1O)C12CC3CCC(CC(C3)C1)C2 | 0 | 23µM | ? | ? | 0 | ?
CC(C)NC(=O)N(C)C[C@H]1OCCCC[C@@H](C)Oc2ccc(N(C)C)cc2C(=O)N([C@H](C)CO)C[C@@H]1C | 0 | ? | 0 | 0 | 0 | ?
COc1ccc(C(=O)OCC(=O)c2ccc[nH]2)cc1 | 0 | 0 | 0 | 0 | 0 | 0
CC(=O)OC1C(=O)N(Cc2ccccc2)C1c1ccc(C)cc1 (stereo unspecified) | 0 | ? | 0 | 0 | 0 | ?
O=C(CCc1ccccc1)NCC(c1ccco1)N1CCc2ccccc21 (stereo unspecified) | 6.51µM | 4.11µM | 7.31µM | 3.66µM | 5.17µM | 4.61µM
O=C(CN1C(=O)c2ccccc2C1=O)c1ccccc1 | 0 | 0 | 0 | 0 | 0 | 0
COc1ccc(CCNC(=O)c2ccc(-c3cccc([N+](=O)[O-])c3)o2)cc1OC | 0 | 20.6µM | 0 | 0 | 0 | ?
